# KDM5B inhibitor = KDM5B demethylase inhibition. Q9UGL1. KDM5B demethylase, FDH-coupled NADH fluorescence (FDH is formaldehyde dehydrogenase). Potency, µM (highest dose often 57.7 µM), actives largely listed as inhibitors. actives 2.6% (n = 220,000). AID 1347165; active means well fitted inhibition curve with a large enough effect; further: 0% is about no effect; nearly all actives have a fitted effect of over 70% in size
# Target sequence (Q9UGL1 whole entry, looked up): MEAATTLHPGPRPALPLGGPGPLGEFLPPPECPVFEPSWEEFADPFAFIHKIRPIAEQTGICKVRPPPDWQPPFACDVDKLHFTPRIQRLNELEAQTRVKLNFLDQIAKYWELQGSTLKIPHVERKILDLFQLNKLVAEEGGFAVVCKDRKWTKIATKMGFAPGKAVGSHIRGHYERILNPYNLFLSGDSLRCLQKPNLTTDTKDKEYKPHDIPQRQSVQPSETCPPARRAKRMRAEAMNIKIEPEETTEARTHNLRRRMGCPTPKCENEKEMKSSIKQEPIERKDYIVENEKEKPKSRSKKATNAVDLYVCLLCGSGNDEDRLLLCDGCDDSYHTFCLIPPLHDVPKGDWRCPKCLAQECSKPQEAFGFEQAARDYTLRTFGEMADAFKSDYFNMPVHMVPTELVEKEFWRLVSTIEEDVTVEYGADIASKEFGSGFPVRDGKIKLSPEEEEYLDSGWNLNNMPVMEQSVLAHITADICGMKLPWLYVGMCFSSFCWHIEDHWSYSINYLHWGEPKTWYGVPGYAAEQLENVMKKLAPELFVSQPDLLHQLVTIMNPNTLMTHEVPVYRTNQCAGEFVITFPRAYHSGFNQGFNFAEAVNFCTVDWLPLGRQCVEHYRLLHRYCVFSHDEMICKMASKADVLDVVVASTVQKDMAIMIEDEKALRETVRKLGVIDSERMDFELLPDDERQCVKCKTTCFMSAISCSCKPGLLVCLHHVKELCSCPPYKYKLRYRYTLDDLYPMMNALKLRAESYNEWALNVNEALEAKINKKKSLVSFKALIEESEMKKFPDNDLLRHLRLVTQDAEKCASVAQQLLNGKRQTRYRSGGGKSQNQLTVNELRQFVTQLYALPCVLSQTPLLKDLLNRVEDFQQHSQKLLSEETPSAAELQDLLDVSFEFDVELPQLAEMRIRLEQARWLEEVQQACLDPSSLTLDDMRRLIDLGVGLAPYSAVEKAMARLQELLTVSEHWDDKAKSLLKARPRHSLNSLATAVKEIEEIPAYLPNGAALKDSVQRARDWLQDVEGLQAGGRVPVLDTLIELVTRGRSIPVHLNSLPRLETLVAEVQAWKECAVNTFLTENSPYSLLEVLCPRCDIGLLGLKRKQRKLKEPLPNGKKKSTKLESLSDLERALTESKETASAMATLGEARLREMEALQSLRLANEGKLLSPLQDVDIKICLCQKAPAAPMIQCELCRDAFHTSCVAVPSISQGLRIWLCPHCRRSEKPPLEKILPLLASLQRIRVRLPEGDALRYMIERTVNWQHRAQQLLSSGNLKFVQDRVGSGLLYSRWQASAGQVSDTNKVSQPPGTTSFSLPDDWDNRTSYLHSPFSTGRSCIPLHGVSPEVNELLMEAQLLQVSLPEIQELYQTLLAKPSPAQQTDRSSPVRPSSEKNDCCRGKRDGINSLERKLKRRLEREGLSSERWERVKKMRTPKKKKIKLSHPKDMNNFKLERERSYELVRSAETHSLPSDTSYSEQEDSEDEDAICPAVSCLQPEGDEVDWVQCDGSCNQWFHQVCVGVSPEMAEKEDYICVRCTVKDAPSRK
#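 qHTS format, multiple compound concentrations. Buffer 50 mM HEPES pH 7.5/0.01% Tween-20; 200 nM KDM5BΔAP final; 10 min compound preincubation; substrate-mix levels 12.5 µM peptide, 25 µM α-KG, 0.25 mM NAD⁺; 30 min RT; ΔRFU.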
# An asterisk follows results filed as active; i = inactive. Only a selection was taken, and hits are over-represented in it overall. Potency means the concentration at half of the fitted maximal effect.
SMILES,KDM5B inhibitor
COCCN1CC(C(=O)N2CCN(c3ncccc3C#N)CC2)CCC1=O (centres undefined),32µM*
COC(=O)[C@@H]1Cc2c([nH]c3ccccc23)[C@H]2C[C@@H](NCCCn3ccnc3)C[C@@H](c3ccc(Cl)c(F)c3)N21,i
Cc1ccc(S(N)(=O)=O)cc1C(=O)N[C@H](c1cnn(C)c1)C1CC(O)C1 (some centres undefined),i
OC1(CN2CCCCC2)CCN(Cc2cccc(F)c2F)C1 (centres undefined),i
COc1ccc(CC(=O)NCc2nc3cccnc3n2Cc2ccccc2)cc1,i
CCOc1ccc(NC(=O)C2=Cc3sc4c(c3CS2)CCCC4)cc1,i
COc1cccc(CN2Cc3cc(NC(=O)c4ccccc4)ccc3OC(C)C2=O)c1OC (centres undefined),i
O=C(CCn1ccc(=O)[nH]c1=O)N1CC[C@@H](c2ccc3c(c2)OCO3)[C@H](O)C1,i
Cn1cnc(S(=O)(=O)NCCc2noc(-c3ccccc3)n2)c1,i
N#CC1CCN(C(=O)c2nc(-c3ccccc3)c3ccccn23)CC1,35µM*
CN(CC(=O)N(Cc1ccco1)CC(F)(F)F)C1CCCc2ccccc21 (centres undefined),i
C[C@@H]1CN(C[C@@H]2CN(C(=O)c3ccsc3)C[C@@H]2CO)C[C@H](C)O1,i
Cc1ccccc1CN1C(=O)c2ccccc2Sc2ccc(C(=O)NCc3cccs3)cc21,i
CC1(c2noc(-c3ccccc3)n2)CCN(C(=O)CCC(=O)N2CC(=O)Nc3ccccc32)CC1,i
NC(=O)[C@H](CCC(=O)O)NC(=O)C1=C[C@@H](NC(=O)CC2(CC(=O)O)CCCC2)[C@@H](O)[C@H](O)C1,i
O=C(NCc1cccc(C(F)(F)F)c1)c1ccc(CN2CCCCC2)cc1,i
O=C(Cn1ccc2ccc(Br)cc21)Nc1nccs1,i
N#Cc1ccc(CN2CCC(N3CCOC3=O)CC2)cc1,i
CN(C)C[C@@H]1CN(c2ccccn2)C[C@H]1NC(=O)Cc1ccsc1,28µM*
CCOc1ccccc1C(=O)NCc1ccc2c(c1)CCN2C(=O)c1ccccc1,i
Cc1cc(C)c(-c2csc(NC(=O)Cn3cnc4c3c(=O)n(C)c(=O)n4C)n2)c(C)c1,i
CC(C)(C)c1ccc(C(=O)NCCN2CCCC2)cc1,i
CNC(=O)[C@@H]1CN(C(=O)c2ccc(Cl)s2)C[C@H]1c1nc(COC)no1,i
CNC(=O)[C@@H]1CN(C(=O)c2ccc(C)cc2C)C[C@H]1COC,i
CCCCCCCCS(=O)(=O)CCOS(=O)(=O)CCCCCCCC,i
SMILES,KDM5B inhibitor
COc1cccc(-c2nnn(Cc3ncc(-c4ccccc4)o3)n2)c1,i
N#Cc1ccc(C(=O)N2C[C@@H]3C[C@H](C2)c2c(-c4ccc5ccccc5c4)ccc(=O)n2C3)cc1,i
CN1CCN(c2nc3c(c(=O)[nH]2)CCN(Cc2cccnc2)CC3)CC1,i
CC(C)N1C(=O)Cc2ccccc2C1C(=O)NCc1ccc(N(C)C)cc1 (centres undefined),i
CC(C)NC(=O)c1cnc2c(c1)N(C(=O)Cc1ccc(C(C)C)cc1)CCC2,i
O=C(NCc1ccccn1)c1nc(-c2cccnc2)c2ccccn12,i
COc1cccc(N2CCN(C(=O)CCC[C@H]3NC[C@@H]4C[C@H]3CN(Cc3ccccc3)C4)CC2)c1,25µM*
COc1ccc(-c2cc(C(=O)NCc3cc(C)on3)c3c(c2)N(C)CCO3)cn1,35µM*
O=C(NC1CCCc2c1[nH]c1ccc(F)cc21)c1n[nH]c2c1CCC2 (centres undefined),i
CCS(=O)(=O)c1ccc2oc([C@H]3CCN(Cc4c[nH]c5ccccc45)C3)nc2c1,32µM*
O=C(O)CCC(=O)N[C@H]1CCN2C(=O)c3cc(-c4ccccc4F)ccc3NC(=O)[C@H]12,i
O=C(c1ccc(Cl)cc1)N1CCN(CCc2ccncc2)CC1,i
CCCCNC(=O)Cc1csc2nc(C)c(-c3cc(C)n(-c4ccc(F)cc4)n3)c(=O)n12,28µM*
O=Cc1ccc(-c2cccc(Cl)c2)cc1,32µM*
COc1ccc(CCNC(=O)C2CC(=O)N(c3n[nH]c4ccccc34)C2)cc1OC (centres undefined),i
Cc1ccc(N2CC(NC(=O)c3ccc(S(=O)(=O)N4CCCCC4)cc3)CC2=O)cc1 (centres undefined),i
Cc1noc(C)c1-c1cc2cc(CN3CCN(C)CC3)oc2c(NC2CCN(C)CC2)n1,i
Cc1ccc(F)c(Nc2ncncc2-c2nc(-c3ccccc3)no2)c1,i
CN1CC(=O)N(C2CCNCC2)Cc2c(NCC(C)(C)C)ncnc21,i
CN(C)[C@@H]1C[C@@H](CO)N(Cc2cc(=O)n3c4c(cccc24)CCC3)C1,22µM*
Nc1ccc(C(=O)N/N=C/c2ccc([N+](=O)[O-])cc2)cc1,i
CC(C)c1ccccc1Oc1c(C(F)(F)F)oc2c(CN3CCN(C)CC3)c(O)ccc2c1=O,i
COc1ccc(-c2ccc3nnc(CNC(=O)c4cccc(C#N)c4)n3n2)cc1,28µM*
COc1ccc(CNC(=O)c2c(C)noc2-c2ccc(OC)cc2)cc1,i
CN1CCOc2c(C(=O)NCC[S+](C)(=O)[O-])cc(-c3ccccc3F)cc21,35µM*
SMILES,KDM5B inhibitor
O=C(c1cn2c(n1)CN([S+](=O)([O-])c1cccc(C(F)(F)F)c1)CC2)N1CCOCC1,i
CCc1noc(-c2cccn3c(CNC(=O)C(C)c4ccccc4)nnc23)n1 (centres undefined),22µM*
Cc1noc([C@@H](C)NC(=O)NC2(c3ccccc3)CCOCC2)c1C(=O)O,i
Cc1nc(CNCc2cccc(NC(=O)c3cccc(F)c3)c2)cs1,i
O=C(c1ccccc1)C1CCN(c2ncccc2[N+](=O)[O-])CC1,i
COc1cccc(C(=O)NC2CCCCC2)c1,i
Cc1noc(-c2ccc(OC3CN(C(=O)c4sccc4C)C3)cc2)n1,i
COC1CCN(C(=O)c2cnc3c(c2)N(Cc2ccccc2)CCC3)CC1,40µM*
Cc1noc(C)c1S(=O)(=O)N1CCC(N2CCOC2=O)CC1,i
Cn1cccc1C(=O)c1ccc(Cl)cc1,i
CC(=O)N1CCC(N2CC[C@H](c3nc4ccc(F)cc4[nH]3)C2)CC1,i
CC(C)(Oc1nn(CC2CC2)c2ccc(CN3CCCC3)cc12)C(=O)Nc1cccnc1,28µM*
CC(=O)N1CCc2c(n(Cc3cccnc3)n(CCc3ccccc3)c2=O)C1,i
COc1ccccc1-c1ccnc(N[C@H]2CO[C@H]3[C@@H]2OC[C@@H]3NS(C)(=O)=O)n1,35µM*
O=C(c1ccccc1-c1ncc[nH]1)N1CC[C@@H](c2ccc3c(c2)OCO3)[C@H](O)C1,i
COc1ccccc1N1CCN(C(=O)CN2C(=O)COc3ccc(S(=O)(=O)N4CCCCCC4)cc32)CC1,i
Cc1nn(CC(=O)NCc2cccc(Br)c2)c(=O)c2c1sc1ccccc12,i
COc1ccc(-c2cc3c(=O)n(CCNC(=O)c4ccc(C)s4)ccn3n2)cc1,i
CCc1ocnc1C(=O)N1CCC(c2nnc(Cn3cncn3)n2C)CC1,i
Cc1ccc(S(=O)(=O)N2CCN(C(=O)Cn3nc4c(cc3=O)CCCC4)CC2)cc1,i
O=C1CN(C(=O)c2ccc(S(=O)(=O)N3CCCC3)cc2)C(c2ccc(F)cc2)c2cc(F)ccc2N1 (centres undefined),i
CC(C)NC(=O)N1CCN(c2cc(Cl)ncn2)C(=O)C1,i
Cc1ccc(NC(=O)Cn2ccn3nc(-c4ccccc4)c(CO)c3c2=O)cc1F,i

# Screening results from PubChem BioAssay.
